Activity change, negative = inhibition data for 87 compounds are collected here from PubChem BioAssay AID1259415 (National Center for Advancing Translational Sciences (NCATS), 2018).

Several values for one entry are separate records, joined by “and”; a condition that tells them apart may be missing. Equal values may be shown once. Out of some 410,000 compounds screened, about 18,000 (4.4%) were called active. Roughly 7% stayed inconclusive and do not appear here. This excerpt belongs to a sample that is enriched for actives. A number with no mark means an inactive call. Cut-off read from the data, not from the text of the source: active = activity change below about -60%; inconclusive = no clear call, values can overlap the other calls; inactive = above about -39%.
% is set by controls: 0 for no effect and ±100 for the full control effect.

The nature of this experiment: qHTS Assay for inhibitors of the human cytomegalovirus (HCMV). As to conditions: HFF cells, HCMV-luciferase reporter, 72 h; at 57.5 µM; hits give low values. A digest of the protocol:
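Human foreskin fibroblasts infected with luciferase-reporter HCMV at MOI 1 PFU/cell, compounds at two doses. Luciferase measured 72 h post infection; normalized to buffer-only basal and Salinomycin (10uM) controls.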
On the technique in general: In qHTS, concentration-response curves come from the screen itself.
Consider `Cc1c(NC(=S)NC(=O)CCc2ccccc2)c(=O)n(-c2ccccc2)n1C`, for which the activity change, negative = inhibition is -11.5%.

With `Cc1ccc(-c2cc(-c3coc4ccccc4c3=O)c3c(n2)-c2cc(Cl)ccc2OC3)cc1`, the activity change, negative = inhibition was 21.6%.

On to `O=S(=O)(NCCc1ccc(F)cc1)c1cccc2cccnc12`, for which the activity change, negative = inhibition is -31.1%.

With `O=C1CSC(=O)N1CCOCCN1C(=O)CSC1=O`, the activity change, negative = inhibition was 11.3%.

Consider `CCCCNC(=O)c1nc(C2CCN(S(=O)(=O)c3ccc(F)c(F)c3)CC2)oc1-c1cccc(C(F)(F)F)c1`, for which the activity change, negative = inhibition was 6.36%.

Take `Cc1ccc(S(=O)(=O)N2CCC(C(=O)Nc3cc(C)ccc3C)CC2)cc1`: the activity change, negative = inhibition was 10.8%.

Consider `O=C(Cc1ccc(F)cc1)N1CCN=C1SCc1cccc([N+](=O)[O-])c1`, for which the activity change, negative = inhibition is 35.3%.

As for `CCc1c(C)sc(NC(=O)C2c3ccccc3Oc3ccccc32)c1C(=O)OC(C)C`, the activity change, negative = inhibition is 23.5%.

With `O=C(CN1CCN(c2ccccc2O)CC1)NC(=O)NCc1ccccc1`, the activity change, negative = inhibition was -4.33%.

For `COC(=O)c1c(-c2ccsc2)oc2ccc(-c3cc(OC)c(OC)c(OC)c3)cc12`, the activity change, negative = inhibition is 8.37%.

With `COc1ccccc1N1CCN(C(=O)c2cc(=O)c3cc(C)cc(C)c3o2)CC1`, the activity change, negative = inhibition was -72.5% (active).

As to `COc1ccccc1CNC(=O)CCn1c(=O)c2ccccc2n(CC(=O)Nc2ccc(Br)cc2F)c1=O`, the activity change, negative = inhibition is -12.3%.

`O=C(CSc1nc2ccccc2o1)N1CCN(c2ccccc2)CC1`: the activity change, negative = inhibition was -78.3% (active).

For `COc1cccc(CNC(=O)[C@@H]2CCCN2C(=O)[C@@H]2CCCN2C(=O)c2ccccc2)c1`, the activity change, negative = inhibition was -2.63%.

Consider `CN(C)CCCNC(=O)/C=C/c1ccc(OCc2c(F)cccc2Cl)cc1`, for which the activity change, negative = inhibition was -62.7% (active).

Consider `COc1ccc(-c2csc(-c3c(N)c(C(=O)c4ccc(OC)c(OC)c4)n4ccccc34)n2)cc1`, for which the activity change, negative = inhibition is 9.65%.

For the compound `COCCN(CC(=O)Nc1ccccc1C)S(=O)(=O)c1ccc(S(=O)(=O)N2CCCC2)cc1`, the activity change, negative = inhibition is 26.9%.

Turning to `CC(=O)Nc1ccc(Nc2nc3c(S(=O)(=O)c4ccc(C)c(C)c4)nnn3c3ccccc23)cc1`, the activity change, negative = inhibition is -35.4%.

For the compound `Cc1ccc(Cl)cc1N1CCN(S(=O)(=O)c2cc3[nH]c(=O)c(=O)[nH]c3cc2C)CC1`, the activity change, negative = inhibition was 14.4%.

With `COC(=O)c1ccc(NC(=O)CSc2n[nH]c(-c3ccccc3)n2)cc1`, the activity change, negative = inhibition was 16.1%.

On to `O=C(NCCCN1CCN(c2cccc(Cl)c2)CC1)c1nnc(Cc2ccc(F)cc2Cl)o1`, for which the activity change, negative = inhibition was -14.1%.

Regarding `Cc1ccc(C)c(OCC(=O)Nc2sc3c(c2C#N)CCCC3)c1C`, the activity change, negative = inhibition is -17.4%.

For `CCOc1ccc(N(CC)S(=O)(=O)N2CCCC(C(=O)NCc3ccc(Cl)cc3)C2)cc1` (configuration not stated), the activity change, negative = inhibition was -15.9%.

With `CN1CCN(c2oc(-c3ccc(COc4ccc(Cl)cc4)o3)nc2C#N)CC1`, the activity change, negative = inhibition was -31.4%.

For `O=C(CCCN1C(=O)/C(=C/c2ccccc2)SC1=S)Nc1ccc(O)cc1`, the activity change, negative = inhibition is -85.4% (active).

With `CCN(CCCNC(=O)c1ccc2c(c1)NC(=O)CN2C)c1cccc(C)c1`, the activity change, negative = inhibition was -95.1% (active).

`COc1ccc(-c2cc(C(F)(F)F)nc(SCC(=O)N(C)Cc3ccccc3)n2)cc1OC`: the activity change, negative = inhibition was -16.1%.

For `C=CCN(CC=C)S(=O)(=O)c1ccc(C(=O)Nc2sc3c(c2C(N)=O)CCCCC3)cc1`, the activity change, negative = inhibition is -93.4% (active).

As to `O=C(c1ccc(Br)cc1)N(Cc1cccs1)c1ccc(F)cc1`, the activity change, negative = inhibition was -5.5%.

On to `COc1ccc(CNc2ncnc3ccccc23)cc1`, for which the activity change, negative = inhibition is -91.4% (active).

`CC(Sc1cccc[n+]1[O-])C(=O)Nc1cccc(S(=O)(=O)N2CCOCC2)c1` (configuration not stated): the activity change, negative = inhibition is 28.7%.

In the case of `CCc1ccc(NC(=O)c2cc3c(=O)n(Cc4cccnc4)ccc3nc2C)cc1`, the activity change, negative = inhibition is -20.1%.

As to `COc1ccc(NC(=O)NNC(=O)COc2cc(C)c(Cl)c(C)c2)c(OC)c1`, the activity change, negative = inhibition is -4.84%.

For the compound `COc1ccccc1CNC(=O)CCCCn1c(=O)c2ccccc2n(CC(=O)Nc2cc(Cl)ccc2C)c1=O`, the activity change, negative = inhibition was -9.62%.

On to `CCc1ccc(CNC(=O)c2cc3cc4ccc(OC)cc4nc3o2)cc1`, for which the activity change, negative = inhibition was -26.2%.

In the case of `COC(=O)c1ccc(NC(=O)c2cnn(-c3ccc(Cl)cc3)c2C2CCN(C(=O)OC(C)(C)C)CC2)cc1`, the activity change, negative = inhibition was 0% (active).

As for `O=C(CCc1ccc(S(=O)(=O)N2CCOCC2)cc1)OCC(=O)c1ccc(Br)cc1`, the activity change, negative = inhibition was 49%.

As to `Cn1cnc2c1c(=O)n(Cc1c(Cl)cccc1Cl)c(=O)n2C`, the activity change, negative = inhibition is -6.74%.

For the compound `CCOc1ccc(-c2nonc2NC(=O)c2oc3ccc(CC)cc3c2C)cc1`, the activity change, negative = inhibition is 29.2%.

For `COC(=O)c1ccc(COC(=O)CNC(=O)c2cccc(OC)c2)o1`, the activity change, negative = inhibition is -25.9%.

On to `Cc1ccccc1C(=O)Nc1sc2c(c1C(=O)N1CCC(C)CC1)CCCC2`, for which the activity change, negative = inhibition was -11.9%.

For `COc1ccc(Cn2ccnc2SCC(=O)NCc2ccco2)cc1`, the activity change, negative = inhibition was -17.3%.

Regarding `COc1cc(NC(=O)CCn2nc(C)cc2C)cc(OC)c1OC`, the activity change, negative = inhibition is 9.6%.

For `Cc1ccc(-c2nc(CS(=O)(=O)CC(=O)NCc3ccccc3Cl)c(C)o2)cc1`, the activity change, negative = inhibition is -14.3%.

Regarding `CCOc1ccc(-c2cc(C)n3nc(C(=O)Nc4ccc(C)c(C)c4)cc3n2)cc1`, the activity change, negative = inhibition was -5.97%.

Regarding `CCS(=O)(=O)N1CCC(n2c(C)nc3cccnc32)CC1`, the activity change, negative = inhibition was -0.684%.

Take `CC(NC(=O)c1cccc(S(=O)(=O)N2CCc3ccccc3C2)c1)c1ccco1` (configuration not stated): the activity change, negative = inhibition is -21.6%.

Turning to `O=C(Cc1csc(Nc2nc(=S)[nH]c3ccccc23)n1)NCCCN1CCN(c2cccc(Cl)c2)CC1`, the activity change, negative = inhibition was 2.37%.

As to `CCOC(=O)c1scc(-c2ccccc2)c1S(=O)(=O)Nc1ccccc1F`, the activity change, negative = inhibition is -9.83%.

For `Cc1nc(SCCOc2ccc(Cl)cc2)[nH]c(=O)c1Cc1ccccc1`, the activity change, negative = inhibition is -7.29%.

For the compound `CSc1ncc(C(=O)NCc2ccccc2Cl)c(C(F)(F)F)n1`, the activity change, negative = inhibition is -2.41%.

Regarding `COCCCNC(=O)/C(C#N)=C/c1c(N2CCCCCC2)nc2ccccn2c1=O`, the activity change, negative = inhibition was -37.9%.

For `Cc1ccccc1CN1CCC(CNC(=O)c2cc3ccc4cccnc4c3[nH]2)CC1`, the activity change, negative = inhibition is -34.7%.

`Cc1ccc([C@H]2C[C@H](O)[C@@H](n3cc(COC(=O)c4ccccc4)nn3)CN2C(=O)C2CCCCC2)cc1`: the activity change, negative = inhibition was 1.46%.

Consider `CCc1c(Nc2ccccc2C)nc(N)[nH]c1=O`, for which the activity change, negative = inhibition is 90.6%.

As to `CCC/C(=N\O)c1c[nH]c2ccccc12`, the activity change, negative = inhibition was 26.6%.

For `Cc1oc2c(c1C(=O)Nc1ccc(F)c(F)c1)C1=NCCN1C=N2`, the activity change, negative = inhibition was -2.2%.

As to `C#CCN(C[C@H]1[C@H](OC(=O)NC2CCCC2)[C@H](OC(=O)NC2CCCC2)C[C@H]2C(=O)N(c3ccccc3)C(=O)[C@@H]12)S(=O)(=O)c1ccc(C)cc1`, the activity change, negative = inhibition was -6.21%.

For `CCc1nnc(SCC(=O)Nc2cc(OC)ccc2OC)nc1CC`, the activity change, negative = inhibition is 0%.

On to `Cc1ccc(CN2CCCn3nc(C(=O)NCc4ccccc4Cl)cc3C2=O)cc1`, for which the activity change, negative = inhibition was -16.2%.

Consider `CCOc1ccccc1NC(=O)CSc1ncc(S(=O)(=O)c2ccc(C(C)(C)C)cc2)c(=O)[nH]1`, for which the activity change, negative = inhibition is -2.52%.

For the compound `O=C1CCCCC1C(=O)c1ccccc1` (configuration not stated), the activity change, negative = inhibition is 7.64%.

`CC1Cc2ccccc2N1S(=O)(=O)c1cccc(C(=O)NCC(c2ccco2)N2CCCC2)c1` (configuration not stated): the activity change, negative = inhibition was -24%.

For `COc1ccccc1/C=C/C(=O)OCC(=O)NC1CCCCCC1`, the activity change, negative = inhibition is -34.6%.

Take `CCCc1nc(SCC(=O)N2CCCC2)c2c(=O)n(C)c(=O)n(C)c2n1`: the activity change, negative = inhibition is -70.5% (active).

Consider `N#Cc1ccc(C(c2nnnn2CCc2ccccc2)N2CCCCCC2)cc1` (configuration not stated), for which the activity change, negative = inhibition was -31.2%.

On to `CC(=N\NC(=O)c1cc(Br)ccc1O)/C(=N/O)C(=O)Nc1ccccc1`, for which the activity change, negative = inhibition was 0%.

For `O=C(N/N=C/c1ccccc1O)/C(=C/c1ccccc1)CCO`, the activity change, negative = inhibition is -88.1% (active).

With `CC(=O)c1ccc(S(=O)(=O)N2CCC(Oc3ccc(-n4cnnn4)cc3)CC2)cc1`, the activity change, negative = inhibition was -16.1% and 9.96%.

Consider `CC1CCCCN1Cc1c(O)ccc2c(=O)c(-c3cccc(Cl)c3)c(C(F)(F)F)oc12` (configuration not stated), for which the activity change, negative = inhibition is 11.3%.

For `N#C/C(=C(/O)COC(=O)COc1ccc(Cl)cc1)c1nc2ccccc2[nH]1`, the activity change, negative = inhibition was -101% (active).

Regarding `O=C(CN1C(=O)COc2ccc(S(=O)(=O)N3CCOCC3)cc21)N1CCN(c2cccc(Cl)c2)CC1`, the activity change, negative = inhibition is -4.92%.

Consider `Cc1ccc(OCCSc2nc3ccc(NC(=O)COc4ccc(C)cc4)cc3s2)cc1`, for which the activity change, negative = inhibition is 7.69%.

Turning to `Cc1c(Cl)c([N+](=O)[O-])nn1CCCC(=O)NC(C)c1ccccc1` (configuration not stated), the activity change, negative = inhibition was 46.9%.

Take `Cc1ccc(-n2ncc3c(=O)n(Cc4cccc(C(F)(F)F)c4)cnc32)cc1C`: the activity change, negative = inhibition is 1.72%.

In the case of `COc1ccc(NS(=O)(=O)c2ccc(NC(=O)c3ccc(N(C)S(C)(=O)=O)cc3)cc2)cc1`, the activity change, negative = inhibition is -94.5% (active).

Turning to `COC(=O)c1ccc(C2C(C(=O)Nc3ccccc3)=C(C)Nc3nc4ccccc4n32)cc1` (configuration not stated), the activity change, negative = inhibition was 1.76%.

Regarding `CC(C)(C)c1ccc(OCC(=O)N2CCC(c3nc4ccccc4s3)CC2)cc1`, the activity change, negative = inhibition is 4.7%.

For the compound `CC1COC2C(O1)N(S(C)(=O)=O)CCN2S(C)(=O)=O` (configuration not stated), the activity change, negative = inhibition is 17.4%.

Regarding `COc1cccc(CNCCc2c[nH]c3ccccc23)c1OCc1ccccc1F`, the activity change, negative = inhibition is -99.3% (active).

`COC(=O)c1ccc2nc(-c3ccc(OC)c(OC)c3)c(Cc3ccccc3)n2c1`: the activity change, negative = inhibition is 33.9%.

In the case of `Cc1ccoc1C(=O)Nc1cccc(Oc2ccccc2)c1`, the activity change, negative = inhibition is 16.8%.

Turning to `O=C(CSc1cccc[n+]1[O-])c1ccc(-c2ccccc2)cc1`, the activity change, negative = inhibition is -97.9% (active).

As for `O=C(N/N=C/c1ccccn1)c1cccc(NC(=O)c2ccc(Cl)cc2)c1`, the activity change, negative = inhibition is -69.8% (active).

As for `Cc1ccc(S(=O)(=O)c2nc(-c3cccs3)oc2N2CCCCC2)cc1`, the activity change, negative = inhibition was -15.8%.

Consider `CC1(C(=O)Nc2cccnc2)Cc2c(-c3ccccc3)ccnc2O1` (configuration not stated), for which the activity change, negative = inhibition is -18.2%.

With `COc1cccc(C(=O)Nc2ccc3oc(-c4ccc5ccccc5c4)nc3c2)c1`, the activity change, negative = inhibition was 12.9%.
